# In PubChem BioAssay (EPA / NIEHS):
# Activity calls are given as the source filed them. Rule for the calls: active = hit-call score of the fitted dose curve at least 0.9, where 1 is the maximum; inactive = score below 0.9.
# Assay: APR_HepG2_CellLoss_1hr: Apredica 1-hour HepG2 Assay for Cell Loss (AID 2282668);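 note: curves fitted both ways against DMSO so gain or loss of cells counts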
# Conditions: high-content imaging
# Protocol: APR_HepG2_1hr is a cell-based, multiplexed-readout assay that uses HepG2, a human liver cell line, with measurements taken at 1 hour after chemical dosing in a 384-well plate.APR_HepG2_CellLoss_1hr is one of 10 assay component(s) measured or calculated from the APR_HepG2_1hr assay. It is designed to make measurements of cell number, a form of viability reporter, as detected with fluorescence intensity signals by HCS Fluorescent Imaging technology.Data from the assay component APR_HepG2_CellLoss_1hr was analyzed into 1 assay endpoint. This assay endpoint, APR_HepG2_CellLoss_1hr, was analyzed with bidirectional fitting relative to DMSO as the negative control and baseline of activity. Using a type of viability reporter, measures of all nuclear dna for gain or loss-of-signal activity can be used to understand the viability at the cellular-level. Furthermore, this assay endpoint can be referred to as a secondary readout, because this assay has produced multiple assay endpoints where this one serves a viability function. To generalize the intended target to other relatable targets, this assay endpoint is annotated to the cell cycle intended target family, where the subfamily is proliferation.
# Cells were treated with dimethyl sulfoxide (DMSO) as a solvent control at a final concentration of 0.5% v/v or with compounds in DMSO with a resulting final DMSO concentration of 0.5% v/v. Compound treatment was done at concentrations of 0.39, 0.78, 1.56, 3.12, 6.24, 12.5, 25, 50, 100, and 200 uM in duplicate on each plate. Cells were treated with compounds for 1, 24, or 72 hr. Carbonyl […] m-chloro-phenylhydrazone (CCCP) and taxol were used as positive controls for mitochondrial function and cytoskeletal stability, respectively; DMSO served as the negative control for this experiment. Cells were fixed by the direct addition of 50 uL formaldehyde in Hank's Balanced Salt Solution (HBSS) to a final concentration of 3.7%. After incubation in the fixation medium for 30 min at room temperature (293-298 K), cells were rinsed twice with HBSS and treated with cell permeabilization buffer (16 uL of 0.5% Triton X-100) for 10 min at room temperature (293-298 K) before labeling. For mitochondrial membrane potential and mitochondrial measurements, pre-fixed cells were incubated with 50 uL of MitoTracker Red CMXRos (Invitrogen) at a concentration of 250 nM for 30 min before fixation. In the remaining cases, post-fixed cells were labeled by incubation with a multiplexed mixture of primary antibodies in HBSS for 60 min at room temperature (293-298 K) to detect immunoreactivity of c-Jun (1:500), phospho-histone H3 (1:100), phospho-histone H2A.x (1:200), p53 (1:400), alpha-tubulin (1:200) and Hoechst 33342 (2 ug/mL). Cells were labeled for multiplexed imaging on two separate plates: a) Hoechst 33342, MitoTracker Red, phospho-histone H3, and alpha-tubulin, and b) Hoechst 33342, phospho-histone H2A.x, and c-Jun. A final rinse with HBSS (50 uL) was performed before analysis. The primary and secondary antibodies for the proteins were phospho-histone H3 (rabbit anti-phospho-histone H3 and FITC-donkey anti-rabbit IgG), phospho-histone H2A.x (mouse anti-phospho-histone H2A.x and FITC-donkey anti-mouse IgG), c-Jun (rabbit anti-phospho-c-Jun and Cy3-donkey anti-rabbit IgG), p53 (sheep anti-p53 and Cy5-donkey anti-sheep IgG), alpha-tubulin (mouse anti-alpha-tubulin and Cy5-donkey anti-mouse IgG). These antibodies are available as the CellCiphr HepG2 assay kit (Millipore).Digital images of each well were captured using a Cellomics ArrayScan VTI (Thermo Scientific Cellomics) (0.8 NA objective, 0.63x optical coupler, and XF-93 filter set) at 20x magnification. The images were acquired using the autofocus feature of the ArrayScan instrument, which entails the following steps. First, the camera focuses on channel 1 (Hoechst 33342), where nuclei are identified. Second, a Z offset of 1 um is used for capturing mitochondria (MitoTracker Red). […]
SMILES,outcome,AC50
CCCN(CC)CC1COC2(CCC(C(C)(C)C)CC2)O1 (stereo not given),inactive,
CCCCC(O)(Cn1cncn1)c1ccc(Cl)cc1Cl (stereo not given),inactive,
COc1cc(Cl)c(OC)cc1Cl,inactive,
CC(C)N1C(=O)N(c2ccccc2)CSC1=NC(C)(C)C,inactive,
CCOC(=O)C(C)OC(=O)c1cc(Oc2ccc(C(F)(F)F)cc2Cl)ccc1[N+](=O)[O-] (stereo not given),inactive,
Cc1cc(C)nc(Nc2ccccc2)n1,inactive,
Cn1c(-c2ccccc2)cc(-c2ccccc2)[n+]1C,inactive,
CCSC(=O)N1CCCCCC1,inactive,
COP(=S)(OC)SCn1nnc2ccccc2c1=O,inactive,
CO/N=C(/C1=NOCCO1)c1ccccc1Oc1ncnc(Oc2ccccc2Cl)c1F,inactive,
CC(C)C1(C)N=C(c2ncccc2C(=O)O)NC1=O (stereo not given),inactive,
CN/C(=N\[N+](=O)[O-])NCc1cnc(Cl)s1,inactive,
OC(c1ccc(Cl)cc1)(c1ccc(Cl)cc1)C(Cl)(Cl)Cl,,89.3 µM (active)
O=c1n(Cl)c(=O)n(Cl)c(=O)n1Cl,inactive,
CS(=O)(=O)c1ccc(C(=O)C2C(=O)CCCC2=O)c([N+](=O)[O-])c1,inactive,
O=C(O)c1c(Cl)ccc2cc(Cl)cnc12,inactive,
CC1(C)C(C=C(Cl)Cl)C1C(=O)OC(C#N)c1cccc(Oc2ccccc2)c1 (stereo not given),inactive,
Nc1c(Cl)c(Cl)nc(C(=O)O)c1Cl,inactive,
Clc1nc(Cl)nc(Nc2ccccc2Cl)n1,inactive,
CSC(=O)c1c(C(F)F)nc(C(F)(F)F)c(C(=O)SC)c1CC(C)C,inactive,

SMILES,outcome,AC50
CCOP(=S)(OCC)Oc1nc(Cl)n(C(C)C)n1,inactive,
CC(C)NC(=O)N1CC(=O)N(c2cc(Cl)cc(Cl)c2)C1=O,inactive,
CC1(C)CCC(=Cc2ccc(Cl)cc2)C1(O)Cn1cncn1 (stereo not given),inactive,
Nc1c(Cl)c(F)nc(OCC(=O)O)c1Cl,inactive,
CCNC(=O)NC(=O)C(C#N)=NOC,inactive,
N#Cc1c[nH]cc1-c1cccc2c1OC(F)(F)O2,inactive,
CC(C)(C)C(=O)C(Oc1ccc(Cl)cc1)n1cncn1 (stereo not given),inactive,
Cc1nc(N(C)C)nc(OC(=O)N(C)C)c1C,inactive,
CC(C)Nc1nc(Cl)nc(NC(C)C)n1,inactive,
CCCC(=NOCC)C1=C(O)CC(CC(C)SCC)CC1=O (stereo not given),inactive,
COCC(C)N(C(=O)CCl)c1c(C)csc1C (stereo not given),inactive,
CCN(CC)C(=O)C(C)Oc1cccc2ccccc12 (stereo not given),inactive,
CCNP(=S)(OC)O/C(C)=C/C(=O)OC(C)C (stereo not given),inactive,
N#Cc1c(Cl)cccc1Cl,inactive,
Cc1cnc(C2=NC(C)(C(C)C)C(=O)N2)c(C(=O)O)c1 (stereo not given),inactive,
Nc1cnn(-c2ccccc2)c(=O)c1Cl,inactive,
O=P(O)(O)CCCl,inactive,
N#CN=C1SCCN1Cc1ccc(Cl)nc1,inactive,
CCOc1nc(F)cc2nc(S(=O)(=O)Nc3c(Cl)cccc3Cl)nn12,inactive,
CCCCOCN(C(=O)CCl)c1c(CC)cccc1CC,inactive,
